# Reference: PubChem BioAssay (Tox21)
# Where “and” joins values, the source holds several entries; their conditions need not be identical. Identical values can stand only once. Inconclusive results are not listed. Where a call stands in place of a potency, no number is given. More than one record can exist for a structure, and the calls need not agree. Calls of active or inactive are those of the source. Calls come from the whole dose curve; as a rule, active = well fitted curve in the direction sought with a large enough effect in the repeat runs; inconclusive = weak or mixed curves; inactive = no such curve, though single readings can be large; an effect the other way counts as inactive or inconclusive.
# Test: Human pregnane X receptor (PXR) small molecule agonists, qHTS cell viability counter screen (AID 1346977); note: nearly all actives have a fitted effect of over 50% in size
# Conditions: PXR-Luc HepG2 viability, CellTiter-Fluor, 24 h; series mostly up to 92.4 µM; activity change, negative = cytotoxicity: at the top concentration
# In short: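 Same-well viability read: CellTiter-Fluor added after 23 hr compound exposure, fluorescence measured 1 hr later. Cells were PXR-Luc HepG2 seeded at 2,000/well in 5% charcoal-stripped FBS medium, rested 5 hr before dosing at 37 C.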
# Potency is the fitted concentration of half-maximal effect.
SMILES,"activity change, negative = cytotoxicity",Potency
CNC(=O)CSP(=S)(OC)OC,12.7% (inactive),
CCCCOCCOC(C)=O,,inactive
CC(C)(C#N)N=NC(C)(C)C#N,,inactive
O=C(O)c1nn(Cc2ccc(Cl)cc2Cl)c2ccccc12,,inactive
CC1CC(=O)O1 (centres undefined),,inactive
C=CC(Cl)CCl (centres undefined),,inactive
C=CC(=O)OCC(CC)(COC(=O)C=C)COC(=O)C=C,,31.6 µM (active) and 30.6 µM (active)
CCCCC(C#N)(Cn1cncn1)c1ccc(Cl)cc1 (centres undefined),,inactive
Oc1ccc(Cl)cc1Cl,,inactive
CC(C)(O)C#N,,inactive
O=NN1CCOCC1,,inactive
CCOC(=O)c1ccccc1N,,inactive
COc1ccc(O)c(C(C)(C)C)c1,,inactive
CCNc1nc(Cl)nc(NC(C)(C)C#N)n1,,inactive
Brc1ccc(Br)cc1,,inactive
CCC/C=N/O,,inactive
CCCCOC(=O)COC(=O)c1ccccc1C(=O)OCCCC,,inactive
Nc1ncn[nH]1,,inactive
CC(C)(c1ccccc1)c1ccc(O)c(C(C)(C)c2ccccc2)c1,,35.5 µM (active) and 48.6 µM (active)

SMILES,"activity change, negative = cytotoxicity",Potency
c1ccc(C2CO2)cc1 (centres undefined),,inactive
Clc1ccc(C(Cl)(Cl)Cl)cc1,,inactive
COc1ccc(C=O)cc1OC,-1.17% (inactive),
CCOS(=O)(=O)OCC,,inactive
ClCC(Cl)CCl,,inactive
O=NN(c1ccccc1)c1ccccc1,,inactive
CCC[CH2][Sn]([Cl])([CH2]CCC)[CH2]CCC,,562 nM (active) and 433 nM (active)
Clc1cccc(C(Cl)(Cl)Cl)n1,,inactive
COP(=O)(NC(C)=O)SC (centres undefined),-1.09% (inactive),
CSc1nc(NC(C)C)nc(NC(C)C)n1,,inactive
CC(C)COC(=O)c1ccccc1C(=O)OCC(C)C,,inactive
CN(C)c1ccccc1,,inactive
CCOP(=S)(OCC)OP(=S)(OCC)OCC,,inactive
CCOP(=O)(OCC)OCC,,inactive
[CH3][Sn]([Cl])([Cl])[Cl],,inactive
ClCc1ccccn1,,inactive
CCCCCCCC[N+](C)(CCCCCCCC)CCCCCCCC,,30.6 µM (active) and 5.45 µM (active) and 13.7 µM (active)
CC1(C)C(C(=O)OC(C#N)c2cccc(Oc3ccccc3)c2)C1(C)C (centres undefined),15.8% (inactive),
CCOP(=S)(OCC)SCSC(C)(C)C,,inactive

# Test: Caspase-3/7 induction in HepG2 cells by small molecules, qHTS assay (AID 1346978); note: nearly all actives have a fitted effect of over 15% in size
# Conditions: HepG2 caspase-3/7 activation, Caspase-Glo luminescence, 17 h; series mostly up to 92.4 µM; caspase activation: at the top concentration
# In short: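 Wild-type HepG2 cells, 2,000/well, settled 5 hr at 37 C and 5% CO2, then compound-treated for 17 hr; caspase-3/7 activity read by luminescent Caspase-Glo 3/7 after 30 min at room temperature.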
row,SMILES,Potency
1,CNC(=O)CSP(=S)(OC)OC,inactive
2,CCCCOCCOC(C)=O,inactive
3,CC(C)(C#N)N=NC(C)(C)C#N,inactive
4,O=C(O)c1nn(Cc2ccc(Cl)cc2Cl)c2ccccc12,inactive
5,CC1CC(=O)O1 (centres undefined),inactive
6,C=CC(Cl)CCl (centres undefined),inactive
7,C=CC(=O)OCC(CC)(COC(=O)C=C)COC(=O)C=C,25 µM (active) and 24.3 µM (active)
8,CCCCC(C#N)(Cn1cncn1)c1ccc(Cl)cc1 (centres undefined),inactive
9,Oc1ccc(Cl)cc1Cl,inactive
10,CC(C)(O)C#N,inactive
11,O=NN1CCOCC1,inactive
12,CCOC(=O)c1ccccc1N,inactive
13,COc1ccc(O)c(C(C)(C)C)c1,inactive
14,CCNc1nc(Cl)nc(NC(C)(C)C#N)n1,inactive
15,Brc1ccc(Br)cc1,inactive
16,CCC/C=N/O,inactive
17,CCCCOC(=O)COC(=O)c1ccccc1C(=O)OCCCC,inactive
18,Nc1ncn[nH]1,inactive
19,CC(C)(c1ccccc1)c1ccc(O)c(C(C)(C)c2ccccc2)c1,42.9 µM (active) and 68.6 µM (active)

row,SMILES,Potency
1,c1ccc(C2CO2)cc1 (centres undefined),inactive
2,Clc1ccc(C(Cl)(Cl)Cl)cc1,inactive
3,COc1ccc(C=O)cc1OC,inactive
4,CCOS(=O)(=O)OCC,inactive
5,ClCC(Cl)CCl,inactive
6,O=NN(c1ccccc1)c1ccccc1,inactive
7,CCC[CH2][Sn]([Cl])([CH2]CCC)[CH2]CCC,1.73 µM (active) and 2.73 µM (active)
8,Clc1cccc(C(Cl)(Cl)Cl)n1,inactive
9,COP(=O)(NC(C)=O)SC (centres undefined),inactive
10,CSc1nc(NC(C)C)nc(NC(C)C)n1,inactive
11,CC(C)COC(=O)c1ccccc1C(=O)OCC(C)C,inactive
12,CN(C)c1ccccc1,inactive
13,CCOP(=S)(OCC)OP(=S)(OCC)OCC,inactive
14,CCOP(=O)(OCC)OCC,inactive
15,[CH3][Sn]([Cl])([Cl])[Cl],inactive
16,ClCc1ccccn1,inactive
17,CCCCCCCC[N+](C)(CCCCCCCC)CCCCCCCC,54.4 µM (active) and 15.4 µM (active)
18,CC1(C)C(C(=O)OC(C#N)c2cccc(Oc3ccccc3)c2)C1(C)C (centres undefined),inactive
19,CCOP(=S)(OCC)SCSC(C)(C)C,inactive

# Test: Caspase-3/7 induction in CHO-K1 cells by small molecules, qHTS cell viability counter screen (AID 1346979); note: nearly all actives have a fitted effect of over 35% in size
# Conditions: CellTiter-Fluor fluorescence, 17 h; series mostly up to 92.4 µM; activity change, negative = cytotoxicity: at the top concentration
# In short: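 Cytotoxicity counter screen: CellTiter-Fluor added to compound-treated wild-type CHO-K1 cells at 16 h (37C, 5% CO2), fluorescence measured 1 h later; same wells as caspase-3/7 measurement.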
SMILES,Potency,"activity change, negative = cytotoxicity"
CNC(=O)CSP(=S)(OC)OC,14.1 µM (active) and inactive,
CCCCOCCOC(C)=O,inactive,
CC(C)(C#N)N=NC(C)(C)C#N,inactive,
O=C(O)c1nn(Cc2ccc(Cl)cc2Cl)c2ccccc12,inactive,
CC1CC(=O)O1 (centres undefined),inactive,
C=CC(Cl)CCl (centres undefined),inactive,
C=CC(=O)OCC(CC)(COC(=O)C=C)COC(=O)C=C,4.99 µM (active) and 4.86 µM (active),
CCCCC(C#N)(Cn1cncn1)c1ccc(Cl)cc1 (centres undefined),inactive,
Oc1ccc(Cl)cc1Cl,inactive,
CC(C)(O)C#N,inactive,
O=NN1CCOCC1,inactive,
CCOC(=O)c1ccccc1N,inactive,
COc1ccc(O)c(C(C)(C)C)c1,inactive,
CCNc1nc(Cl)nc(NC(C)(C)C#N)n1,inactive,
Brc1ccc(Br)cc1,inactive,
CCC/C=N/O,inactive,
CCCCOC(=O)COC(=O)c1ccccc1C(=O)OCCCC,inactive,
Nc1ncn[nH]1,inactive,
CC(C)(c1ccccc1)c1ccc(O)c(C(C)(C)c2ccccc2)c1,30.4 µM (active) and 43.3 µM (active),

SMILES,Potency,"activity change, negative = cytotoxicity"
c1ccc(C2CO2)cc1 (centres undefined),inactive,
Clc1ccc(C(Cl)(Cl)Cl)cc1,inactive,
COc1ccc(C=O)cc1OC,inactive,
CCOS(=O)(=O)OCC,inactive,
ClCC(Cl)CCl,inactive,
O=NN(c1ccccc1)c1ccccc1,inactive,
CCC[CH2][Sn]([Cl])([CH2]CCC)[CH2]CCC,194 nM (active) and 344 nM (active),
Clc1cccc(C(Cl)(Cl)Cl)n1,inactive,
COP(=O)(NC(C)=O)SC (centres undefined),48.6 µM (active) and inactive,
CSc1nc(NC(C)C)nc(NC(C)C)n1,inactive,
CC(C)COC(=O)c1ccccc1C(=O)OCC(C)C,inactive,
CN(C)c1ccccc1,inactive,
CCOP(=S)(OCC)OP(=S)(OCC)OCC,inactive,
CCOP(=O)(OCC)OCC,,1% (inactive)
[CH3][Sn]([Cl])([Cl])[Cl],inactive,
ClCc1ccccn1,inactive,
CCCCCCCC[N+](C)(CCCCCCCC)CCCCCCCC,13.7 µM (active) and 4.86 µM (active) and 6.11 µM (active),
CC1(C)C(C(=O)OC(C#N)c2cccc(Oc3ccccc3)c2)C1(C)C (centres undefined),,-3.85% (inactive)
CCOP(=S)(OCC)SCSC(C)(C)C,inactive,
